Bioassay records: PubChem BioAssay, Broad Institute
IDE exosite FP – exo-site inhibitors of human IDE, primary screen, biochemical, fluorescence anisotropy, probe displacement; Insulin-degrading enzyme (Homo sapiens), P14735; purified IDE, FL-6b probe fluorescence polarization; stronger effect = lower value; z-score at 20 µM; 6.3% of 17,000 active; AID 1259349, 2017;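 active = z-score of -3 or lower, meaning strong loss of probe binding signal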;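 note: His-tagged human IDE residues 42-1019 made in E. coli with 30 nM FL-6b probe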
Target sequence (P14735 42-1019 limits assumed): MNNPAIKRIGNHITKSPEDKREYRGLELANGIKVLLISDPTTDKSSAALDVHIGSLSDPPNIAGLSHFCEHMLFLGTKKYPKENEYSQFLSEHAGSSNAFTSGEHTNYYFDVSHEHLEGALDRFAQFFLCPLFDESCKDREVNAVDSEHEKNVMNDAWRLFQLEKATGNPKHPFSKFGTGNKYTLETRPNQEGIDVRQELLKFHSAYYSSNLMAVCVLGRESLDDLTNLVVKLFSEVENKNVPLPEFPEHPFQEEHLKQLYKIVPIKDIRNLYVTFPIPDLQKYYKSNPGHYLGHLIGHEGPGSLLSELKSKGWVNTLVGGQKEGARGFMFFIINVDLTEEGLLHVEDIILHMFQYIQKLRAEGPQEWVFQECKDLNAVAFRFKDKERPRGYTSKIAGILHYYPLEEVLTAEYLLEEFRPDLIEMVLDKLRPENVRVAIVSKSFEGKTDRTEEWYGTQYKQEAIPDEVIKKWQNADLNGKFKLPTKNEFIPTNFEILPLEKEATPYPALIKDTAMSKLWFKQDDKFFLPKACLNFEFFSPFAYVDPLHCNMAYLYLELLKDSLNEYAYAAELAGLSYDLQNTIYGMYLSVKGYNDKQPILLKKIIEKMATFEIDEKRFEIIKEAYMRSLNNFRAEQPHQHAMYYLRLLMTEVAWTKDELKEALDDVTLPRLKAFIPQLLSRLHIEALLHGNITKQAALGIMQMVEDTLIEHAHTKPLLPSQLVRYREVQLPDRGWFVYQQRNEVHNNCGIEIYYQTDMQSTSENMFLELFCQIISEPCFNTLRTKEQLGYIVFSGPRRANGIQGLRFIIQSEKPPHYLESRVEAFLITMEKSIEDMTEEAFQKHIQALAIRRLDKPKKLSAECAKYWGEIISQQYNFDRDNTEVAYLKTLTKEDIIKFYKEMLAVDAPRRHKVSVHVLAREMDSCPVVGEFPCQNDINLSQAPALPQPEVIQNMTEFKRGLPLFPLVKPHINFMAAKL
Numbers without * were called inactive. This excerpt belongs to a sample that is enriched for hits.

COc1cccc(S(=O)(=O)N2CCCCN3[C@H](CO)[C@@H](c4ccc(-c5ccccc5)cc4)[C@H]3C2)c1 was read as IDE exosite FP 2.54.
`O=C(Nc1ccc(F)cc1)N1CC(=O)N2[C@@H](CO)[C@@H](c3ccc(-c4ccccc4)cc3)[C@@H]2C1` gave IDE exosite FP -0.633.
COc1ccccc1C#Cc1ccc([C@@H]2[C@@H](C#N)N(C(=O)C3CC3)[C@H]2CO)cc1 was read as IDE exosite FP -4.25*.
Screening C/C=C/c1ccc([C@@H]2[C@@H](CO)N(Cc3cccc(F)c3)C23CN(C(C)=O)C3)cc1 returned IDE exosite FP 0.2.
Screening O=C(NC[C@@H]1N[C@@H](CO)[C@H]1c1ccccc1)c1ccccc1F returned IDE exosite FP 1.05.
`CCS(=O)(=O)N1CCCCN2[C@H](C1)[C@@H](c1ccc(-c3ccc(C(=O)N(C)C)cc3)cc1)[C@@H]2CO` gave IDE exosite FP 0.242.
O=C(c1cnccn1)N1CC(=O)N2[C@H](CO)[C@@H](c3ccc(/C=C/c4ccccc4)cc3)[C@H]2C1 was read as IDE exosite FP -6.5*.
`CN1C(=O)c2cc(NC(=O)c3cnccn3)ccc2OC[C@@H]2O[C@@H](CC(=O)N[C@@H]3CCN(Cc4ccccc4)C3)CC[C@H]21` gave IDE exosite FP -1.63.
OC[C@@H]1[C@@H](c2ccc(/C=C/c3ccccc3)cc2)[C@H]2CN(Cc3ccncc3)CCCCN12 was read as IDE exosite FP -5.15*.
CCC(=O)N1CCCCN2[C@H](C1)[C@H](c1ccc(-c3ccc(F)cc3)cc1)[C@@H]2CO was read as IDE exosite FP 1.53.
`N#C[C@H]1[C@@H](c2ccccc2-c2ccccc2)[C@@H](CO)N1C(=O)Cc1ccncc1` gave IDE exosite FP -1.11.
For COc1ccc(-c2ccc([C@@H]3[C@@H](CO)N4C(=O)CN(C(=O)C5CCCC5)C[C@H]34)cc2)cc1 the results were IDE exosite FP 0.568.
Screening CN1C(=O)c2cc(NS(=O)(=O)c3cccc(F)c3)ccc2OC[C@H]2O[C@H](CC(=O)NCCN3CCCCC3)CC[C@@H]21 returned IDE exosite FP -1.18.
For O=C1N[C@@H](Cc2ccccc2)COCc2cn(nn2)CC[C@@H]1Cc1cccc(F)c1 the results were IDE exosite FP 0.904.
`CCCC#Cc1ccc([C@H]2[C@H]3CN(Cc4ccncc4)CCCCN3[C@H]2CO)cc1` gave IDE exosite FP -1.2.
`O=C(Nc1cc(F)ccc1F)N1CC(=O)N2[C@@H](CO)[C@@H](c3ccc(-c4cccnc4)cc3)[C@@H]2C1` gave IDE exosite FP 1.87.
For CN1CCN(C(=O)C[C@H]2CC[C@@H]3[C@H](COC[C@H](O)CN3C(=O)Nc3ccc4c(c3)OCO4)O2)CC1 the results were IDE exosite FP 0.552.
Screening COCC(=O)N1CC(=O)N2[C@@H](CO)[C@@H](c3ccc(-c4ccccc4C)cc3)[C@@H]2C1 returned IDE exosite FP -12.8*.
Screening O=C(Nc1cccc(F)c1)N1CC(=O)N2[C@@H](CO)[C@H](c3ccc(-c4ccccc4F)cc3)[C@@H]2C1 returned IDE exosite FP -0.94.
`COc1cccc(S(=O)(=O)N2CCCCN3[C@H](C2)[C@@H](c2ccc(-c4ccccc4)cc2)[C@@H]3CO)c1` gave IDE exosite FP 2.99.
For O=S(=O)(c1cccs1)N1CCCCN2[C@@H](CO)[C@@H](c3ccc(/C=C/c4ccccc4)cc3)[C@@H]2C1 the results were IDE exosite FP -3.18*.
For O=C(C1CCCCC1)N1CC(=O)N2[C@H](CO)[C@H](c3ccc(C#Cc4cccc(F)c4)cc3)[C@@H]2C1 the results were IDE exosite FP 0.658.
`CCCNC(=O)N1[C@H](CO)[C@H](c2ccc(/C=C/c3ccccc3)cc2)[C@@H]1C#N` gave IDE exosite FP 3.48.
Screening O=C(Nc1cccc(F)c1)N1CCCCN2[C@H](CO)[C@H](c3ccc(C#Cc4ccccc4)cc3)[C@H]2C1 returned IDE exosite FP -1.02.
`CCCC(=O)N1CC2(C1)CN(Cc1ccccc1F)[C@@H](CO)c1c2c2ccc(OC)cc2n1C` gave IDE exosite FP -0.334.
COc1ccccc1-c1ccc([C@H]2[C@@H](CO)N3CCCCN(C(=O)CN4CCOCC4)C[C@@H]23)cc1 was read as IDE exosite FP 0.407.
`CN(C)C(=O)C[C@H]1C[C@H]2c3cc(NC(=O)Nc4ccc(F)cc4)ccc3O[C@H]2[C@@H](CO)O1` gave IDE exosite FP -0.392.
OC[C@@H]1[C@H](c2ccc(C#Cc3ccccc3F)cc2)[C@H]2CN(CC3CCOCC3)CCCCN12 was read as IDE exosite FP -2.26.
Screening N#C[C@H]1[C@@H](c2ccccc2-c2ccccc2F)[C@H](CO)N1C(=O)C1CC1 returned IDE exosite FP 1.99.
Screening Cc1cccc(-c2ccc([C@H]3[C@H](CO)N4CCCCN(S(=O)(=O)c5cccs5)C[C@@H]34)cc2)c1 returned IDE exosite FP 3.16.
COc1ccc(-c2ccc([C@@H]3[C@@H](CO)N4C(=O)CN(C(=O)Cc5ccccn5)C[C@@H]34)cc2)cc1 was read as IDE exosite FP -1.92.
O=S(=O)(c1cccs1)N1CCCCN2[C@H](CO)[C@H](c3ccc(/C=C/c4ccccc4)cc3)[C@@H]2C1 was read as IDE exosite FP -0.116.
Screening COc1cccc(-c2ccc([C@H]3[C@@H](CO)N(C(=O)c4ccccn4)[C@H]3C#N)cc2)c1 returned IDE exosite FP -5.94*.
`O=C(C[C@H]1CC[C@@H]2[C@H](COC[C@@H](O)CN2CCC(F)(F)F)O1)NCc1ccc2c(c1)OCO2` gave IDE exosite FP 0.453.
For OC[C@H]1[C@@H](c2ccc(-c3ccccc3)cc2)[C@H]2CN(Cc3cncnc3)CCCCN21 the results were IDE exosite FP -1.26.
CCS(=O)(=O)N1CCCCN2[C@@H](CO)[C@@H](c3ccc(-c4ccccc4C)cc3)[C@@H]2C1 was read as IDE exosite FP -14.5*.
`O=S(=O)(c1cccs1)N1CCCCN2[C@H](C1)[C@H](c1ccc(C3=CCCC3)cc1)[C@@H]2CO` gave IDE exosite FP 0.976.
C[C@H](CO)N1C[C@H](C)[C@@H](CN(C)S(=O)(=O)c2cn(C)cn2)OCc2ccccc2-c2ccccc2C1=O was read as IDE exosite FP 0.139.
Screening COc1ccccc1-c1ccc([C@@H]2[C@@H](C#N)N(C(=O)c3cccc(F)c3)[C@@H]2CO)cc1 returned IDE exosite FP -13.3*.
For CN1C(=O)c2cc(NC(=O)c3cnccn3)ccc2OC[C@H]2O[C@@H](CC(=O)N[C@H]3CCN(Cc4ccccc4)C3)CC[C@H]21 the results were IDE exosite FP 0.949.
`C/C=C/c1ccc([C@@H]2[C@H](C#N)N(C(=O)Cc3ccccn3)[C@H]2CO)cc1` gave IDE exosite FP -0.421.
`COc1ccc2c3c([nH]c2c1)[C@@H](CO)N(S(=O)(=O)c1ccc(C)cc1)CC31CN(Cc2ccccc2)C1` gave IDE exosite FP -0.0446.
For COc1ccc(NC(=O)N2CCCCN3[C@H](CO)[C@@H](c4ccc(-c5ccccc5C)cc4)[C@@H]3C2)cc1 the results were IDE exosite FP 0.547.
CS(=O)(=O)N1CC(=O)N2[C@@H](CO)[C@H](c3ccc(C#Cc4ccc(F)cc4)cc3)[C@@H]2C1 was read as IDE exosite FP 0.168.
For COc1ccccc1C#Cc1ccc([C@H]2[C@@H](CO)N3CCCCN(CCC(F)(F)F)C[C@H]23)cc1 the results were IDE exosite FP -12.3*.
